KLF5 inhibitor – inhibitors of KLF5 expression; inhibition, % at 5 µM; DLD-1 KLF5 promoter-luciferase reporter, luminescence; actives 0.23% (n = 290,000);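 active = inhibition above a per-plate limit of that plate's mean compound inhibition plus 3 SD, cut at about 60% in these data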;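 also: higher means less KLF5 promoter-driven luciferase light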
IEC-6 cytotox – IEC-6 cytotoxicity, counter-screen for KLF5 inhibitors. luminescence viability. inhibition, % at 5 µM. actives 0.78% (n = 290,000). AID 1825
BaF3 tox – counter-screen for JAK2V617F inhibitors: parental Ba/F3 viability inhibitors; CellTiter-Glo ATP luminescence; inhibition, % at 5.6 µM; actives 1.1% (n = 220,000); AID 1486;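 active = inhibition above a per-campaign cutoff, the mean inhibition of all tested compounds plus 3 SD, cut at about 27% in these data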
Ba/F3 V617F tox – loss of viability in JAK2V617F-driven Ba/F3 cells | Ba/F3 EpoR-JAK2V617F viability, ATP luminescence | inhibition, % at 5.6 µM | actives 1.1% (n = 220,000);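 active = inhibition above the campaign mean plus 3 SD over all tested compounds, cut at about 24% in these data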;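 also: cytokine-independent growth of Ba/F3 cells driven by EpoR plus mutant JAK2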
APP 5UTR inh – APP translation inhibition; SH-SY5Y APP 5'UTR-luciferase reporter, luminescence; inhibition, % at 2 µM; actives 0.82% (n = 190,000); AID 1285;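 active = inhibition above a set limit, derived from the sample mean plus 3 SD, cut at about 45% in these data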
IEC-6 tox confirm – IEC-6 cytotoxicity, confirmation assay; inhibition, % at 5 µM; shares compounds with IEC-6 cytotox; IEC-6 rat intestinal epithelial viability, luminescence; actives 63% (n = 1,900); AID 1907
Large screens that a line does not name were inactive (follow-up assays come after a bar, where shown). Hits are enriched below; roughly 1.8% of the tested compounds scored in any of these assays. Rule as the data show it, unless noted: active = inhibition above about 22%; inactive = the rest.

CCCCC(Nc1ncnc2ccccc12)C(=O)O (stereo not drawn)	none
O=C(OCC(=O)N1CCCC1=O)c1nc(Cl)c(Cl)c(Cl)c1Cl	IEC-6 cytotox 41.7 (no result: BaF3 tox, Ba/F3 V617F tox, APP 5UTR inh) | IEC-6 tox confirm inactive
CC(=O)N(NC(=O)c1ccccc1Cl)C1CC(=O)N(c2ccc(C)cc2)C1=O (stereo not drawn)	none
O=C(NCc1cccnc1)c1ccc(NC(=O)c2ccc([N+](=O)[O-])cc2)cc1	IEC-6 cytotox 87 (no result: BaF3 tox, Ba/F3 V617F tox, APP 5UTR inh) | IEC-6 tox confirm 59
CC(Nc1ncnc2ccccc12)c1ccccc1 (stereo not drawn)	IEC-6 cytotox 28 (no result: BaF3 tox, Ba/F3 V617F tox, APP 5UTR inh) | IEC-6 tox confirm 27
CCOc1cc(N2CCOCC2)c(OCC)cc1NS(=O)(=O)c1ccc(Cl)s1	IEC-6 cytotox 57, BaF3 tox 55 | IEC-6 tox confirm 58
CCc1c(C(=O)NC2CCCc3ccccc32)[nH]c(C)c1C(C)=O (stereo not drawn)	IEC-6 cytotox 47 (no result: BaF3 tox, Ba/F3 V617F tox, APP 5UTR inh) | IEC-6 tox confirm inactive
CC(C)C[C@H](NC(=O)N1CCn2c1nc1ccccc12)C(=O)N[C@H](Cc1ccccc1)C(=O)O	none (no result: BaF3 tox, Ba/F3 V617F tox, APP 5UTR inh)
O=C(O)c1ccccc1NC(=O)c1ccccc1Nc1ccccc1	IEC-6 cytotox 35 (no result: BaF3 tox, Ba/F3 V617F tox, APP 5UTR inh) | IEC-6 tox confirm inactive
COCCNC(=S)N1CCN(c2ccc(Cl)cc2)CC1	none
CC(=O)c1cccc(NC(=S)Nc2cccc3ccccc23)c1	IEC-6 cytotox 28 (no result: BaF3 tox, Ba/F3 V617F tox, APP 5UTR inh) | IEC-6 tox confirm inactive
CCCCNC(=O)NC1(C(F)(F)F)Oc2ccccc2O1	none
CC(C)(C)c1ccc(C(=O)Nc2ccc(C(=O)NCc3cccnc3)cc2)cc1	IEC-6 cytotox 98 (no result: BaF3 tox, Ba/F3 V617F tox, APP 5UTR inh) | IEC-6 tox confirm 91
O=C1CC(c2ccccc2)=Nc2ccccc2N1	none
COc1ccc(C(=O)OCCN2CCN(C3=NS(=O)(=O)c4ccccc43)CC2)cc1OC	none (no result: BaF3 tox, Ba/F3 V617F tox, APP 5UTR inh)
COC(=O)c1ccccc1NC(=O)CSc1nncn1-c1cccnc1	none (no result: BaF3 tox, Ba/F3 V617F tox, APP 5UTR inh)
COc1cc(OC)c(C2=NOC(C(=O)NCc3cccs3)C2)cc1Cl (stereo not drawn)	IEC-6 cytotox 42 | IEC-6 tox confirm 41
COc1ccc(CCNC(=O)c2ccc3c(c2)N(Cc2ccc(F)cc2)CCS3)c(OC)c1	none (no result: BaF3 tox, Ba/F3 V617F tox, APP 5UTR inh)
C=CCn1c(SCC(=O)c2cccs2)nnc1-c1cccc(OC)c1	none
Cc1ccc(CC(CC(=O)O)C(=O)Nc2ccc(Cl)cc2)cc1 (stereo not drawn)	none (no result: BaF3 tox, Ba/F3 V617F tox, APP 5UTR inh)
O=C(Nc1ccc(Oc2ccccc2)cc1)C1CC1	none
O=C1N/C(=C/c2ccc(N3CCCC3)cc2)C(=O)N1c1ccccc1	none
O=C(/C=C/c1ccco1)Nc1cccnc1	none
O=C(O)CCc1nnc(SCC(=O)Nc2cccc(C(F)(F)F)c2)[nH]c1=O	none
OCCCNc1c2ccccc2nc2ccccc12	IEC-6 cytotox 39 (no result: BaF3 tox, Ba/F3 V617F tox, APP 5UTR inh) | IEC-6 tox confirm 26
COC(=O)[C@H](Cc1ccccc1)NC(=O)NCc1ccccc1OC	none
COc1ccc(/C=C2\CN(Cc3ccccc3)C/C(=C\c3ccc(OC)c(O)c3)C2=O)cc1O	IEC-6 cytotox 33 (no result: BaF3 tox, Ba/F3 V617F tox, APP 5UTR inh) | IEC-6 tox confirm inactive
COc1ccc(C(=O)CSc2nccn2C)c(OC)c1	none (no result: BaF3 tox, Ba/F3 V617F tox, APP 5UTR inh)
Cc1cc(C(N)=O)c2ccccc2n1	none
Cc1nnc(N/N=C/c2cc([N+](=O)[O-])c(N3CCC(C)CC3)cc2N2CCC(C)CC2)n1N	IEC-6 cytotox 103 | IEC-6 tox confirm inactive
C=CCOc1ccc2nc(NC(=O)OC)[nH]c2c1	IEC-6 cytotox 82, BaF3 tox 79, Ba/F3 V617F tox 78 (no result: APP 5UTR inh) | IEC-6 tox confirm 53
CCc1ccc(N2C(=O)CN(Cc3cccs3)C2=S)cc1	none
Cc1cc(C(=O)N/N=C/c2ccc3c(c2)OCO3)c2ccccc2n1	IEC-6 cytotox 39, BaF3 tox 52, Ba/F3 V617F tox 56 (no result: APP 5UTR inh) | IEC-6 tox confirm 35
O=C(N/N=C(\c1ccccc1)c1ccccn1)c1ccccc1Cl	IEC-6 cytotox 95.1 (no result: BaF3 tox, Ba/F3 V617F tox, APP 5UTR inh) | IEC-6 tox confirm 58.4
COc1ccc(N(CC(=O)Nc2ccccc2OC)S(=O)(=O)c2ccc(NC(C)=O)cc2)cc1	IEC-6 cytotox 38 (no result: BaF3 tox, Ba/F3 V617F tox, APP 5UTR inh) | IEC-6 tox confirm 32
Cc1nc2c(-c3ccccc3)c(C)[nH]n2c(=O)c1Cc1ccccc1	none
Cc1ccc(Cl)cc1NC(=S)N/N=C/c1cccc2ccccc12	IEC-6 cytotox 79, BaF3 tox 76, Ba/F3 V617F tox 78 (no result: APP 5UTR inh) | IEC-6 tox confirm 67
CCC(=O)OCCNc1cc(Sc2nc3ccccc3[nH]2)c2nonc2c1[N+](=O)[O-]	IEC-6 cytotox 53.6, APP 5UTR inh 70.2 | IEC-6 tox confirm inactive
COc1ccccc1/C=C(/C#N)C(=O)O	none (no result: APP 5UTR inh)
O=C(/C=C/c1ccco1)Nc1ccccn1	IEC-6 cytotox 28, BaF3 tox 56, Ba/F3 V617F tox 63 | IEC-6 tox confirm 58
COc1ccc(C(=O)N/N=C(\c2ccccc2)c2ccccn2)cc1	IEC-6 cytotox 28.5, BaF3 tox 68.5, Ba/F3 V617F tox 73.8, APP 5UTR inh 77.9 | IEC-6 tox confirm 64.8
COC(=O)C1CC(=O)c2sccc2C1 (stereo not drawn)	none
CC(C)c1nnc(NC(=O)c2ccc3c(c2)OCO3)s1	none
CCCCn1c(CN2CCN(c3cccc(Cl)c3)CC2)nc2c1c(=O)[nH]c(=O)n2C	IEC-6 cytotox 44.5, BaF3 tox 37.8, Ba/F3 V617F tox 47.9, APP 5UTR inh 84.7 | IEC-6 tox confirm 40.7
Cc1ccccc1NC(=S)Nc1cccc2cnccc12	IEC-6 cytotox 44 | IEC-6 tox confirm inactive
CN(C)S(=O)(=O)c1cccc(NC(=S)NN=C(Cc2ccccc2)Cc2ccccc2)c1	none
CC1=Nc2ccccc2/C1=C/c1c(N)n2c(S(=O)(=O)CC(C)C)nsc2nc1=O	none
CC(C(=O)c1ccc(-c2ccccc2)cc1)[n+]1cccc(C(N)=O)c1 (stereo not drawn)	none (no result: BaF3 tox, Ba/F3 V617F tox, APP 5UTR inh)
COc1ccc(-c2nc(N)ncc2-c2ccccc2OC)c(O)c1	none (no result: BaF3 tox, Ba/F3 V617F tox, APP 5UTR inh)
Clc1ccc2nc(COc3ccccc3)[nH]c2c1	IEC-6 cytotox 27.4 (no result: BaF3 tox, Ba/F3 V617F tox, APP 5UTR inh) | IEC-6 tox confirm inactive
O=C(NCCCN1CCCCC1)C1CCC(CNS(=O)(=O)c2cccc3nsnc23)CC1 (stereo not drawn)	none (no result: BaF3 tox, Ba/F3 V617F tox, APP 5UTR inh)
Cc1csc2sc(-c3ccnc(SCC(=O)NCc4ccccc4)n3)c(C)c12	IEC-6 cytotox 74, BaF3 tox 60, Ba/F3 V617F tox 81 (no result: APP 5UTR inh) | IEC-6 tox confirm 65
CSc1ncccc1C(=O)Nc1nccs1	none (no result: BaF3 tox, Ba/F3 V617F tox, APP 5UTR inh)
COc1ccc(C2=NOC(C(=O)NCc3cccs3)C2)cc1OC (stereo not drawn)	IEC-6 cytotox 52, BaF3 tox 76, Ba/F3 V617F tox 87 (no result: APP 5UTR inh) | IEC-6 tox confirm 51
CN1CCc2c1nc1ccccc1c2N=C1CCCN1Cc1ccccc1	none
O=C(N/N=C/c1ccc(O)cc1O)c1ccc(CN2C(=O)c3cccc4cccc2c34)cc1	IEC-6 cytotox 34, APP 5UTR inh 60 | IEC-6 tox confirm 52
COc1ccccc1NC(=O)C1CCCN(S(=O)(=O)c2ccccc2)C1 (stereo not drawn)	none (no result: BaF3 tox, Ba/F3 V617F tox, APP 5UTR inh)
C/C(=N\NC(=O)c1ccccc1Cl)c1ccccn1	IEC-6 cytotox 41.3 (no result: BaF3 tox, Ba/F3 V617F tox, APP 5UTR inh) | IEC-6 tox confirm 65.6
c1ccc2c(NCCc3c[nH]c4ccccc34)c3ccccc3nc2c1	IEC-6 cytotox 22 (no result: BaF3 tox, Ba/F3 V617F tox, APP 5UTR inh) | IEC-6 tox confirm inactive

Screening results: PubChem BioAssay, several laboratories
